Shown are actives, neighbours in structure and some others; about 2.7% of the full set was active somewhere.
LDHA inh: blocks human lactate dehydrogenase A | P00338 | purified LDHA, NADH/diaphorase-resazurin fluorescence; stronger effect = lower value | activity change, % (values are at about 110 or 230 µM) | 480,000 tested, 0.15% active; in the data active = activity change below about -30%; inconclusive = mostly about -25% to -30%;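 also: plate controls were DMSO wells for no effect and wells without enzyme for full effect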
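Remaining NADH was detected by diaphorase (0.133 mg/mL) converting 37 µM resazurin to fluorescent resorufin, read at 0 and 20 minutes. The preceding 5-minute room-temperature reaction used 2 nM LDHA, 0.2 mM sodium pyruvate and 0.06 mM NADH at pH 7.4.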
mIDH1 inhibitor: inhibitors of human mutant IDH1 R132H; O75874; IDH1-R132H enzyme, NADPH consumption, diaphorase/resazurin fluorescence; Potency, µM (series often up to 76.6 µM), for the others: top-dose activity change, negative = inhibition, usual class: inhibitors; 390,000 tested, 0.093% active; also: potency is read from the fitted curve at half-maximal effect; % is scaled to controls: 0 for no effect and ±100 for the full control effect; nearly all actives have a fitted effect of over 65% in size
Target sequence (O75874 whole entry R132H, stated change not applied): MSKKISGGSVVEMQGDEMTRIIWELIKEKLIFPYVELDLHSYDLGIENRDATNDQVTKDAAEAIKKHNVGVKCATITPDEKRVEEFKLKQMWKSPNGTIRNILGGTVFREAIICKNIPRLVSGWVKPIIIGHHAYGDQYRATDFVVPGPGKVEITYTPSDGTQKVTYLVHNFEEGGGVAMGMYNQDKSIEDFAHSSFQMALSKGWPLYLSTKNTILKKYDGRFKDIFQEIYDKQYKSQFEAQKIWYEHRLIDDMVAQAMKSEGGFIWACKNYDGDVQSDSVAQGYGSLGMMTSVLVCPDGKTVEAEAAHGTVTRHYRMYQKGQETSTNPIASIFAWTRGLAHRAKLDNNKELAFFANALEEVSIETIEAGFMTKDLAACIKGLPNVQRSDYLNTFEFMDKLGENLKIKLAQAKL
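IDH1-R132H (0.5 ug/mL dispensed) in pH 7.5 Tris buffer was preincubated 30 min with compound, then given a substrate mix of 0.016 mM NADPH and 2 mM alpha-KG for 80 min at room temperature; remaining NADPH was read by diaphorase/resazurin fluorescence.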
Nrf2 ARE act: activates Nrf2 signaling; AREc32 ARE-luciferase reporter (MCF7-derived line), luminescence, 24 h; Potency, µM (series often up to 46.1 µM), for inactives: at the top dose activation, usual class: activators; 410,000 tested, 0.31% active; also: potency is read from the fitted curve at half-maximal effect; % of control where 0% means no effect; nearly all actives have a fitted effect of over 65% in size
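AREc32 cells carrying an ARE-driven firefly luciferase reporter were seeded at 1000 cells/well in OPTI-MEM with 5% FBS, then exposed to compound for 24 hr at 37 deg C. Luminescence was read with Steady-Glo after 30 min at RT.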
A549 tox: A549 cytotoxicity, counter-screen for Nrf2 inhibitors; A549 ARE-Fluc cells, CellTiter-Fluor viability, 18-24 h; Potency, µM (highest dose often 46 µM), for inactives: at the top dose activity change, negative = cytotoxicity, usual class: inhibitors; 390,000 tested, 0.16% active; AID 504648; also: potency is read from the fitted curve at half-maximal effect; % is scaled to controls: 0 for no effect and ±100 for the full control effect
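A549 ARE_Fluc cells in 5% FBS OPTI-MEM were exposed to compounds in concentration-response for 18-24 h at 37 deg C. Viability was read by CellTiter-Fluor fluorescence (Ex 405/Em 525) after 30 min, before the luciferase read.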
Nrf2 block: Nrf2 pathway inhibition; A549 ARE-Fluc reporter, luciferase luminescence, 18-24 h; Potency, µM (top dose mostly 46 µM), without a hit: at the highest dose activity change, negative = inhibition, usual class: inhibitors; 360,000 tested, 2.1% active; AID 504444; also: potency is read from the fitted curve at half-maximal effect; % is scaled to controls: 0 for no effect and ±100 for the full control effect; nearly all actives have a fitted effect of over 60% in size
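Nrf2 function is reported as luminescence of an ARE-controlled luciferase in A549 cells. Compounds were tested at several concentrations, and a CellTiter-Fluor read on the same wells flagged cytotoxicity.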
12-LOX inh: blocks human arachidonate 12S-lipoxygenase; P18054; purified 12hLO, xylenol orange hydroperoxide absorbance; Potency, µM (top dose mostly 108 µM), without a hit: at the highest dose activity change, negative = inhibition, actives largely listed as inhibitors; 580,000 tested, 1.1% active; AID 1671190; also: potency is read from the fitted curve at half-maximal effect; % is scaled to controls: 0 for no effect and ±100 for the full control effect
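Purified human 12hLO (150 nM final) in 25 mM Hepes, 0.01% Triton X-100, pH 7.0 was preincubated 15 min at room temperature with compound. Then 40 uM arachidonic acid was added, 30 min. Hydroperoxide was read by Fe-XO absorbance ratio 573/405 nm.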
* marks the source's active call; other numbers are inactive results; ? = inconclusive; . = no result shown; [ ] = another dose, or the depositor's remark. Unless noted, calls follow the shape of the dose curve; as a rule, active = well fitted curve in the direction sought with a large enough effect; inconclusive = small, poorly fitted or top-dose-only effect, or another doubt; inactive = no such curve, though single readings can be large; an effect the other way counts as inactive or inconclusive.

SMILES	LDHA inh	mIDH1 inhibitor	Nrf2 ARE act	A549 tox	Nrf2 block	12-LOX inh
CC(=O)NC1(C)CCN(Cc2cccc(-c3cccc(Cl)c3)c2)C1 (stereo not drawn)	.	.	.	.	.	39.8µM*
CN(C)c1cc(-c2cccc(NS(C)(=O)=O)c2)ncn1	.	.	.	.	.	35.5µM*
COc1cc2nc(C)n(CC(=O)NC3CCCc4c3[nH]c3ccccc43)c(=O)c2cc1OC (stereo not drawn)	.	.	.	.	.	44.7µM*
O=C(NC(=S)Nc1ccccc1N1CCOCC1)c1ccc(-c2ccccc2F)o1	-4.6	3.9%	2.3%	-11.5%	-16.1%	25.1µM*
COc1cccc(CNC(=O)C2CCCN(S(=O)(=O)N(C)c3ccc(F)cc3)C2)c1OC (stereo not drawn)	-2.2	-0.2%	-0.3%	-11.2%	25.9µM*	2.1%
COc1ccc(-n2cnc3c(sc4nc(N5CCOCC5)c5c(c43)CCCC5)c2=O)cc1	-6.2	-7.1%	-0.2%	-1.6%	?	2.5%
Cc1cc(C)c(OCC(=O)Nc2ccc(N3CCN(C(=O)C(C)C)CC3)cc2)c(Cl)c1	3.5	.	.	.	.	-4.6%
CCCN1C(=O)/C(=C2/C=Cc3ccccc3N2CC)SC1=S	-2.5	-2.7%	8.3%	14.6µM*	-27.9%	-5.6%
CCOc1ccc(OCCn2c(CN3CCOCC3)nc3scc(-c4cccs4)c3c2=O)cc1	-0.8	.	.	.	.	31.2%
CCC(c1cccs1)N1C(=O)[C@H]2CN(S(=O)(=O)c3ccccc3)C[C@H]2C1=O (stereo partly drawn)	.	.	.	.	.	28.0%
COCCn1c(N)c(C(=O)NCc2cccs2)c2nc3ccccc3nc21	9.3	2.5%	3.2%	7.1%	23.1µM*	-15.3%
Cc1ccc(-n2nc3ccc(NC(=S)NC(=O)/C=C/c4ccco4)cc3n2)cc1	3.8	2.5%	0.2%	1.6%	?	?
O=C(Cc1cccs1)OCC(=O)c1ccccc1	10.7	.	.	.	.	39.8µM*
Cc1nn(-c2ccccc2)c(C)c1/C=N/NC(=O)CSc1nc2ccccc2c(=O)n1-c1ccc(Br)cc1	-1.6	5.5%	-0.2%	18.4µM*	25.9µM*	2.3%
CCCC(C)NC(=O)CSc1nnc(Nc2ccc(CC)cc2)s1 (stereo not drawn)	-6.3	.	.	.	.	-13.4%
CCN(Cc1cccs1)C(=O)/C=C/c1nc2ccccc2s1	10.0	.	.	.	.	?
CC(C)=CCC1(CO)CCCN(c2ccnc(N)n2)C1 (stereo not drawn)	.	.	.	.	.	34.6%
CCCCN(Cc1cc2cc(OC)ccc2[nH]c1=O)S(C)(=O)=O	2.9	.	.	.	.	?
COc1ccc(NC(=O)CCCSc2nc(-c3ccco3)cc(C(F)(F)F)n2)cc1OC	-2.2	-5.0%	-0.4%	-17.4%	20.6µM*	-11.0%
O=C(Nc1cccc([N+](=O)[O-])c1)c1[nH]ncc1Cl	-4.1	-0.4%	5.01µM*	11.8%	?	?
CN(C)Cc1ccccc1-c1cc(N(C)C)ncn1	.	.	.	.	.	39.8µM*
O=C(CSc1nc2ccccc2o1)OCC(=O)c1ccccc1	-3.9	.	.	.	.	9.4%
COC(=O)c1sc2ncccc2c1OCc1cccc(Cl)c1	2.4	14.1%	2.7%	.	-23.4%	0.0%
CN(Cc1cnn(-c2ccccc2)c1)C(=O)c1nn(C)c(=O)c2ccccc12	12.0	.	.	.	.	12.3%
Cc1ccc(-c2csc3nc4cc(C(=O)NC5CCC(O)CC5)ccc4c(=O)n23)cc1 (stereo not drawn)	9.6	-0.1%	-0.9%	-1.0%	-21.2%	11.2µM*
SMILES	LDHA inh	mIDH1 inhibitor	Nrf2 ARE act	A549 tox	Nrf2 block	12-LOX inh
COc1ccc(S(=O)(=O)N2CCN(CC(=O)c3[nH]c(C)c(C(C)=O)c3C)CC2)cc1OC	-0.2	1.5%	-0.2%	1.6%	-8.4%	428.5%
Cc1cccc(C)c1NC(=O)Cn1c(=O)n(Cc2ccc(C(=O)NCc3ccco3)cc2)c(=O)c2sccc21	-15.0	.	0.2%	-22.0%	18.4µM*	?
Cc1cccc(Nc2nnc(SCC(=O)N3CCOCC3)s2)c1	1.4	.	.	.	.	28.8%
CN1CCN(CC(=O)NN(Cc2ccccc2)c2ccccc2)CC1	-44.0*	2.7%	0.3%	0.9%	-2.9%	?
O=C(NCc1ccc(C(F)(F)F)cc1)[C@@H]1Cc2nc[nH]c2CN1Cc1ccc([N+](=O)[O-])cc1	.	.	.	.	.	85.0%
Cc1cc(C)c(NC(=O)COC(=O)c2cccc3c2C(=O)c2ccccc2C3=O)c(C)c1	6.4	0.7%	0.3%	-11.1%	16.4µM*	-3.9%

Assay outcomes deposited in PubChem BioAssay by National Center for Advancing Translational Sciences (NCATS).
